Reference: PubChem BioAssay (NCATS)
Where “and” joins values, the source holds several entries; their conditions need not be identical. Identical values can stand only once. Results filed as inconclusive are left out. Entries that show only a call come without a potency. Calls of active or inactive are those of the source. Unless noted, calls follow the shape of the dose curve; as a rule, active = well fitted cell-killing curve with a large enough effect; inconclusive = small, poorly fitted or top-dose-only effect; inactive = flat fitted curve, though single readings scatter.

Key:
[1] = Cell Viability - LYMP2-008 (AID 980);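 also: cells exposed to compound for 24 h at 37 °C; nearly all actives have a fitted effect of over 60% in size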
Method in brief: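 Cells seeded at 2500/well and rested 5 hr at 37 C; compounds added over a concentration range and incubated 24 hr at 37 C; CellTiter-Glo added, 30 min at room temperature; luminescence read and AC50 fitted with Hill model.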

[2] = Cell Viability - LYMP2-012 (AID 982);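 also: cellular ATP by luciferase luminescence where a drop means cytotoxicity; cells exposed to compound for one day before reading; nearly all actives have a fitted effect of over 55% in size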
[3] = Cell Viability - LYMP2-014 (AID 983);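 also: series mostly up to about 92 µM; cells exposed to compound for 24 h at 37 °C; nearly all actives have a fitted effect of over 50% in size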
Method in brief: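 Cells are plated at 2500/well and left 5 hr at 37 C. Compounds are added across a concentration range and incubated 24 hr at 37 C in complete medium. CellTiter-Glo is added, and luminescence is read after 30 min at room temperature.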

[4] = Cell Viability - LYMP2-016 (AID 984);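 also: cells exposed to compound for 24 hours at 37 °C; nearly all actives have a fitted effect of over 55% in size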
Method in brief: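 Cells were seeded at 2500 per well and rested 5 hr before a 24 hr compound exposure at 37 C. Viability was then gauged as cellular ATP by luciferase luminescence, with AC50 values fitted to the Hill equation.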

[5] = Cell Viability - LYMP2-018 (AID 985); also: nearly all actives have a fitted effect of over 50% in size
Method in brief: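 Seed 2500 lymphoblastoid cells per well, incubate 5 hr at 37 C, add compound and incubate 24 hr at 37 C, add CellTiter-Glo, wait 30 min at room temperature, then read luminescence.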

[6] = Cell Viability - LYMP2-020 (AID 986);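 also: series mostly up to about 92 µM; cells exposed to compound for 24 h at 37 °C; nearly all actives have a fitted effect of over 55% in size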
Method in brief: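 Seed 2500 cells per well and incubate 5 hr at 37 C. Add compounds at a concentration series and incubate 24 hr at 37 C. Add CellTiter-Glo, wait 30 min at RT, read luminescence, and fit a Hill curve for AC50.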

[7] = Cell Viability - LYMP2-024 (AID 988); also: nearly all actives have a fitted effect of over 60% in size
Method in brief: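 qHTS cytotoxicity, human lymphoblastoid line, complete medium; 24 h cpd treatment, 37 C; CellTiter-Glo ATP luminescence readout; tetraoctylammonium bromide positive control; AC50 via Hill fit.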

[8] = Cell Viability - LYMP2-026 (AID 989);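 also: cells exposed to compound for 24 h at 37 °C; nearly all actives have a fitted effect of over 50% in size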
Method in brief: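 Cells are seeded at 2500 per well and held 5 hr at 37 C. Compounds are added in concentration series for 24 hr, then CellTiter-Glo reagent is applied and luminescence read.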

[9] = Cell Viability - LYMP1-002 - Assay at 24 hr (AID 993)
Method in brief: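 Acute toxicity is measured as concentration-dependent loss of cellular ATP in a human lymphoblastoid line (Coriell LYMP1-002) after 24 h treatment in complete medium. ATP is quantified by luciferase luminescence and AC50 derived by Hill modelling.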

[10] = Cell Viability - LYMP1-002 - Assay at 40 hr (AID 994); also: nearly all actives have a fitted effect of over 60% in size
Method in brief: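 Cells are plated at 2500 per well and rested 5 hr at 37 C. Compounds are added and incubated 40 hr at 37 C. CellTiter-Glo reagent is added for 30 min at room temperature before luminescence is read.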

[11] = qHTS Assay for Identification of Small Molecule Inducers of Hypoxia Response (AID 2120; active = well fitted curve in the direction sought with a large enough effect in the signal ratio, with a control signal flat, not every such curve was filed as active; the % refers to the signal ratio)
Method in brief: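 Cell-based qHTS for reporter induction: hypoxia response element controlled beta-lactamase in ME-180 cells. Compounds incubated 17 h at 37 degrees C; activity from blue/green (460/530 nm) ratio, inducers ranked by AC50.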

[12] = molecular target: Estrogen receptor (Homo sapiens) (UniProt P03372); experiment: qHTS assay for small molecule antagonists of estrogen receptor alpha signaling (AID 588513; active = well fitted curve in the direction sought with a large enough effect in the signal ratio, with a control signal flat, not every such curve was filed as active; the % refers to the signal ratio)
Sequence of Estrogen receptor (Homo sapiens) (P03372 whole entry, looked up): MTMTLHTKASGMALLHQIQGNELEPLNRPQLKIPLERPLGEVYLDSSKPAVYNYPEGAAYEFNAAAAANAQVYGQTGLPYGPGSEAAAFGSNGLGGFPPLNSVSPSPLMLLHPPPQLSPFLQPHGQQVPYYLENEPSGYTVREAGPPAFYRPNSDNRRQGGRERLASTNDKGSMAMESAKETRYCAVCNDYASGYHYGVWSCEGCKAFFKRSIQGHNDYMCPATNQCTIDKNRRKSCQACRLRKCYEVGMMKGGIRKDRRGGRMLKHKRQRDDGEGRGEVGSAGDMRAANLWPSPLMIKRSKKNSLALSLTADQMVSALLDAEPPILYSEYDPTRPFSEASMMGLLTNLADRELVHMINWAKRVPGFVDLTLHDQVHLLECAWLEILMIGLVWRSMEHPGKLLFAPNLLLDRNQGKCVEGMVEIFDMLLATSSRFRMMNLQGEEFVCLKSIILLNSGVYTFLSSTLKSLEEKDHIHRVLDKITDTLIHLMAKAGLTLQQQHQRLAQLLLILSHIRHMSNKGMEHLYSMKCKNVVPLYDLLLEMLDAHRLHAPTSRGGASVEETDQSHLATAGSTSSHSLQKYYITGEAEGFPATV
Method in brief: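 Fluorescence from CCF4 substrate after 2 h at room temperature gave reporter activity; cells had been exposed to compound and 0.5nM 17-beta-estradiol for 18 h at 37 C. Hill-equation fitting yielded IC50 and maximal response.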

[13] = molecular target: Glucocorticoid receptor (Homo sapiens) (UniProt P04150); experiment: qHTS assay for small molecule agonists of glucocorticoid receptor signaling (AID 588532; active = well fitted curve in the direction sought with a large enough effect in the signal ratio, with a control signal flat; the % refers to the signal ratio); details: HeLa MMTV-bla, beta-lactamase ratio, agonist, 18 h; stronger effect = higher value; percent of dexamethasone control, DMSO zero
Sequence of Glucocorticoid receptor (Homo sapiens) (P04150 whole entry, looked up): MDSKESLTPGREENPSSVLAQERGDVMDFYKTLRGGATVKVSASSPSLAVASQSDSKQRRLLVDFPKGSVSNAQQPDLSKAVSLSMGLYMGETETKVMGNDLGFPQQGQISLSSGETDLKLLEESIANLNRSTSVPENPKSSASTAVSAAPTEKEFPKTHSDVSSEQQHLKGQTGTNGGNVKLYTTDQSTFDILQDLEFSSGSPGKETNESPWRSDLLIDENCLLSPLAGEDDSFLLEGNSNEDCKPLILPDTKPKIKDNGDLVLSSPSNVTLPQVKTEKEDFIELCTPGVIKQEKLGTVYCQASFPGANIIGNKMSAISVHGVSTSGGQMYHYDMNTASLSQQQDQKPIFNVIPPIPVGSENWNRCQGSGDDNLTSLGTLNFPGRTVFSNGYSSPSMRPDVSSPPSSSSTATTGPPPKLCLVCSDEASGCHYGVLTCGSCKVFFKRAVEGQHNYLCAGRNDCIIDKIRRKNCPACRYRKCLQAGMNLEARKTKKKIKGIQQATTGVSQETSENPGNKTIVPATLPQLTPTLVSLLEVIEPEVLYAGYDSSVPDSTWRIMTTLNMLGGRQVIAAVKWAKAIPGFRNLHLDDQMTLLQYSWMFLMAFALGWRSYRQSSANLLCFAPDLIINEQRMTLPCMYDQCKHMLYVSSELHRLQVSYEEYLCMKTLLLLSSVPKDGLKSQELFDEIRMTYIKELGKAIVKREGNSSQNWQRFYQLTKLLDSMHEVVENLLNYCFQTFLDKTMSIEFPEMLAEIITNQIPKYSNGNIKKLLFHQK
Method in brief: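 Using MMTV-bla HeLa cells in medium with 1% stripped FBS and 25 mM HEPES, compounds were titrated and incubated overnight-length (18 h). Beta-lactamase cleavage of CCF4 was quantified by dual-emission fluorescence.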

[14] = molecular target: Glucocorticoid receptor (Homo sapiens) (UniProt P04150); experiment: qHTS assay for small molecule antagonists of glucocorticoid receptor signaling (AID 588533; active = well fitted inhibition curve with a large enough effect in the signal ratio, with a control signal flat, not every such curve was filed as active; the % refers to the signal ratio;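 also: cells stimulated with 2 nM dexamethasone as agonist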)
Method in brief: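 Antagonist-mode qHTS: compound titrations added to GRE-bla HeLa cells, then dexamethasone 2 nM final; 18 h, 37 C. CCF4 FRET fluorescence normalized to dexamethasone and DMSO; IC50 from Hill fit.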

[15] = qHTS assay for small molecule antagonists of peroxisome proliferator-activated receptor delta signaling (AID 588535; active = well fitted inhibition curve with a large enough effect in the signal ratio, with a control signal flat, not every such curve was filed as active; the % refers to the signal ratio;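 as to max response: cells co-treated with a PPAR-delta agonist as stimulator during compound exposure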); details: HEK293T PPARd-UAS-bla, beta-lactamase FRET ratio, 18 h; 460 nm channel
Method in brief: (§1)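 Titrations were run on PPAR-delta-UAS-bla HEK293T cells in charcoal/dextran-stripped serum, incubated 18 h at 37 C. CCF4 fluorescence (460/530 nm) after 2 h RT; Hill equation yields IC50 and maximal response.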

[16] = molecular target: Peroxisome proliferator-activated receptor delta (Homo sapiens) (UniProt Q03181); experiment: as above
Sequence of Peroxisome proliferator-activated receptor delta (Homo sapiens) (Q03181 whole entry, looked up): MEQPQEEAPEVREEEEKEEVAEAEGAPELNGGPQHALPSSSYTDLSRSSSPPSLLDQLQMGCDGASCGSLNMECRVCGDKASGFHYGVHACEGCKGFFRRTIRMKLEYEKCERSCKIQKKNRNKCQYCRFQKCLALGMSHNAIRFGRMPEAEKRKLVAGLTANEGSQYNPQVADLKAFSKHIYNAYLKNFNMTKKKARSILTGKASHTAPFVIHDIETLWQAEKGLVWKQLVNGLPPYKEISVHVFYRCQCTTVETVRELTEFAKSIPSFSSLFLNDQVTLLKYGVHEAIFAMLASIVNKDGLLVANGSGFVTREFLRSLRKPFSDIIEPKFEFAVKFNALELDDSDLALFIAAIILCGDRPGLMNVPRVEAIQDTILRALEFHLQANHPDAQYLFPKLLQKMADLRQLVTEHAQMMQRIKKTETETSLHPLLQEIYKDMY
Method in brief: as §1

[17] = molecular target: Peroxisome proliferator-activated receptor gamma (Homo sapiens) (UniProt P37231); experiment: qHTS assay for small molecule agonists of peroxisome proliferator-activated receptor gamma signaling (AID 588536; active = well fitted curve in the direction sought with a large enough effect in the signal ratio, with a control signal flat, not every such curve was filed as active; the % refers to the signal ratio)
Sequence of Peroxisome proliferator-activated receptor gamma (Homo sapiens) (P37231 whole entry, looked up): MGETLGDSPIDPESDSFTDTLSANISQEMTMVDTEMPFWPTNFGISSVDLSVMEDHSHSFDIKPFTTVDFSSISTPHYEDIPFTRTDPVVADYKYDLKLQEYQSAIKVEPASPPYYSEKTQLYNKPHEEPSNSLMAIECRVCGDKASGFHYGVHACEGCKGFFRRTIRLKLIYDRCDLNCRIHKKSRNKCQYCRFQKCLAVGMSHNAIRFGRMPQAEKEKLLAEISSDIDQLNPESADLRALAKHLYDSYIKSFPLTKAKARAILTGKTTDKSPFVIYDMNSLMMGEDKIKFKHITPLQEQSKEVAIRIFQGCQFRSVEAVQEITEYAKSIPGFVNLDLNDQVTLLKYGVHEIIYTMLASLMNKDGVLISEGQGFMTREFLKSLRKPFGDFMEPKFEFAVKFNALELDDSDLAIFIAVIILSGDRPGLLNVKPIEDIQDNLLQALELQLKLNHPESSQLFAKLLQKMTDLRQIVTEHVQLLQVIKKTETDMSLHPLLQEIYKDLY
Method in brief: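 This is an agonist-mode beta-lactamase reporter assay in HEK293 PPAR-gamma-UAS-bla cells with 1% charcoal/dextran FBS. Compound titrations ran 16 h at 37 C before CCF4 detection. EC50 and efficacy are Hill fits scaled to 2 uM rosiglitazone (100%) and DMSO basal.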

[18] = molecular target: Peroxisome proliferator-activated receptor gamma (Homo sapiens) (UniProt P37231); experiment: qHTS assay for small molecule antagonists of peroxisome proliferator-activated receptor gamma signaling (AID 588537; active = well fitted inhibition curve with a large enough effect in the signal ratio, with a control signal flat, not every such curve was filed as active; the % refers to the signal ratio;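 also: reporter cells co-stimulated with 50 nM rosiglitazone agonist during compound treatment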)
Method in brief: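 Antagonist-mode β-lactamase reporter screen run as a titration series. HEK293 PPARγ-UAS-bla cells are stimulated with rosiglitazone (50 nM final) for 16 h, then CCF4 is read at 460/530 nm. Data are scaled between DMSO and rosiglitazone and fitted to the Hill equation.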

[19] = molecular target: Vitamin D3 receptor (Homo sapiens) (UniProt P11473); experiment: qHTS assay for small molecule antagonists of vitamin D receptor signaling (AID 588541; calls by dose curve;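 also: receptor activated by calcitriol during compound treatment; series mostly up to about 77 µM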)
Sequence of Vitamin D3 receptor (Homo sapiens) (P11473 whole entry, looked up): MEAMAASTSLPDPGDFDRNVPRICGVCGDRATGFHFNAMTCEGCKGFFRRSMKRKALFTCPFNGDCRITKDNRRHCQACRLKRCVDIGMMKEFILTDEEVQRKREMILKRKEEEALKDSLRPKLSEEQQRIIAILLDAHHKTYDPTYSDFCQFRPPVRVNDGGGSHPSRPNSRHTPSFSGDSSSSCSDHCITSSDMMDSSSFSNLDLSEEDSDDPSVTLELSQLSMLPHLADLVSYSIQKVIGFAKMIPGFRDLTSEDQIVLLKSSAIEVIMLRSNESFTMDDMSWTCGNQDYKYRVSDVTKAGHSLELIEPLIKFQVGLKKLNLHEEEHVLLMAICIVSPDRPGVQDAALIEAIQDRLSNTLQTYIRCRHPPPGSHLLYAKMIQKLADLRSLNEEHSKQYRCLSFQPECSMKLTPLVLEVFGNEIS
Method in brief: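 Antagonist-mode beta-lactamase reporter assay: HEK293T VDR-UAS-bla cells were exposed to titrated compound alongside 1-alpha,25-dihydroxyvitamin D3 at 3 nM final for 16 h. Values were normalized to the 50 nM agonist control and DMSO basal, with IC50 and efficacy from Hill equation fits.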

[20] = molecular target: Vitamin D3 receptor (Homo sapiens) (UniProt P11473); experiment: qHTS assay for small molecule agonists of vitamin D receptor signaling (AID 588543; calls by dose curve)
Method in brief: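 Reporter cells (HEK293T, VDR-UAS-bla) were seeded in medium with 2% charcoal-stripped serum and incubated 5 h, then compounds in concentration series were added for 16 h at 37 °C. Stimulation was scaled between DMSO basal and 50 nM 1α,25-dihydroxyvitamin D3.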

[21] = qHTS assay for small molecule agonists of retinoid X receptor alpha signaling (AID 588544; calls by dose curve); details: HEK293T RXRa-UAS-bla, beta-lactamase reporter, 18 h; 530 nm emission
[22] = molecular target: Retinoic acid receptor RXR-alpha (Homo sapiens) (UniProt P19793); experiment: as above
Sequence of Retinoic acid receptor RXR-alpha (Homo sapiens) (P19793 whole entry, looked up): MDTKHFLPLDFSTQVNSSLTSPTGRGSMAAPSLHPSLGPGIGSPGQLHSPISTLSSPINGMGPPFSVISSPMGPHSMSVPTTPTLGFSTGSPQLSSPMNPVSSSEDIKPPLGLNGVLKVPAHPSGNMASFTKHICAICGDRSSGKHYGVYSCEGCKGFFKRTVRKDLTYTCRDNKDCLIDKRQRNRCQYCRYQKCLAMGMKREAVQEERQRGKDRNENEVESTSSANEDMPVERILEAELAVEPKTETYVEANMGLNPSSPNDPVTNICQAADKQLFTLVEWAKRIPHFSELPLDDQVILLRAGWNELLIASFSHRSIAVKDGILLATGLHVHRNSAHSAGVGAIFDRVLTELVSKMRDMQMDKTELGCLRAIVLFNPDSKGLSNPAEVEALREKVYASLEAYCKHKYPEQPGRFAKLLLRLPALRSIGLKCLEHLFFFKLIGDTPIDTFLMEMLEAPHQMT

[23] = molecular target: Thyroid hormone receptor beta (Homo sapiens) (UniProt P10828); experiment: qHTS assay for small molecule agonists of thyroid hormone receptor beta signaling (AID 588545; calls by dose curve)
Sequence of Thyroid hormone receptor beta (Homo sapiens) (P10828 whole entry, looked up): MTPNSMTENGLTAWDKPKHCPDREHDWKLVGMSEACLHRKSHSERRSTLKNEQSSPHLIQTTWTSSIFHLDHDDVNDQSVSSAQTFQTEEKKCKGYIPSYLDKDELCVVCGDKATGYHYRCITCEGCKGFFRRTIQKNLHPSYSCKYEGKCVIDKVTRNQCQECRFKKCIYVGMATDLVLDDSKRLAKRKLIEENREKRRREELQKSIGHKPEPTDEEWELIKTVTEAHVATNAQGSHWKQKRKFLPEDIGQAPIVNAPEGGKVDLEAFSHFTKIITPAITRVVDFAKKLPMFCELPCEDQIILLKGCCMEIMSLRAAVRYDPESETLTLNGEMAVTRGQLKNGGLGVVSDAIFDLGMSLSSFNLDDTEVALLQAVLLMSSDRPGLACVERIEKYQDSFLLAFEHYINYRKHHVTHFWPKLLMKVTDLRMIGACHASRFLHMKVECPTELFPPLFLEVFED
Method in brief: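 Beta-lactamase reporter activity under TR response element control is measured in HEK 293 cells after 18 hrs compound exposure. Signal is ratiometric CCF4 fluorescence, 460/530 nm.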

[24] = qHTS assay for small molecule antagonists of retinoid X receptor alpha signaling (AID 588546; active = well fitted inhibition curve with a large enough effect in the signal ratio, with a control signal flat, not every such curve was filed as active; the % refers to the signal ratio;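 also: cells stimulated with 9-cis-retinoic acid as agonist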); details: HEK293T RXRa-UAS-bla, beta-lactamase ratio, antagonist mode; measured here: W530 green channel, cytotoxicity proxy
Method in brief: (§2)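 Beta-lactamase reporter inhibition, read as CCF4 fluorescence ratio (ex 405, em 460/530 nm) after 2 h at RT. HEK293T UAS-bla cells, 2500/well, were stimulated with 9-cis-RA at 500 or 100 nM final alongside test compound for 18 h at 37 C.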

[25] = molecular target: Retinoic acid receptor RXR-alpha (Homo sapiens) (UniProt P19793); experiment: as above; details: HEK293T RXRa-UAS-bla, beta-lactamase ratio, antagonist mode
Method in brief: as §2

[26] = molecular target: Thyroid hormone receptor beta (Homo sapiens) (UniProt P10828); experiment: qHTS assay for small molecule antagonists of thyroid hormone receptor beta signaling (AID 588547; active = well fitted inhibition curve with a large enough effect in the signal ratio, with a control signal flat, not every such curve was filed as active; the % refers to the signal ratio;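 also: cells stimulated with 0.4 nM T3 agonist during compound exposure; series mostly up to about 77 µM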); details: TR-UAS-bla HEK293, beta-lactamase ratio, antagonist mode, 18 h
Method in brief: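 Inhibition of T3-driven (0.4nM final) beta-lactamase reporter activity was measured over 0.59 nM to 92 uM compound after 18 h at 37 C. The cells were GripTite HEK293 TR-UAS-bla in charcoal/dextran-stripped serum, with CCF4 ratio read-out and IC50 from Hill fits.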

For Cc1ccccc1O, the outcome [1] was “inactive”, the outcome [2] was “inactive” and the outcome [3] was “inactive”. The outcome [4] was “inactive”, the outcome [5] was “inactive” and the outcome [6] was “inactive”. For the same molecule, the outcome [7] was “inactive”, the outcome [8] was “inactive” and the outcome [9] was “inactive”. The Potency [10] was “inactive”, the outcome [11] was “inactive” and the Potency [12] was “inactive”. The activation [13] was 1.9% (inactive) and -0.638% (inactive), the Potency [14] was “inactive” and the max response [15] was 12.8% and 44.7%. For the same molecule, the outcome [16] was “inactive”, the outcome [17] was “inactive” and the Potency [18] was “inactive”. The outcome [19] was “inactive”, the Potency [20] was “inactive” and the max response [21] was -16.4% and 2.5%. The outcome [22] was “inactive”, the Potency [23] was “inactive” and the max response [24] was -8.36% and -9.93%. The max response [25] was -5.98% (inactive) and 4.44% (inactive) and the activity change % (negative = inhibition) [26] was -12.9% (inactive) and -0.275% (inactive).
